Results filed as inconclusive are left out. A number with no mark means an inactive call. Activity calls are given as the source filed them. Unless noted, the call rests on the fitted dose curve.
Potency means the concentration at half of the fitted maximal effect.

The nature of one experiment: S16 Schwann cell PMP22 intronic element firefly luciferase assay (AID 624032; active means well fitted inhibition curve with a large enough effect; further: nearly all actives have a fitted effect of over 30% in size;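 on activity change, negative = inhibition: plate controls were DMSO for no effect and PTC124 positive control mean for full effect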). The note with it: S16 rat Schwann cells, PMP22 element FLuc, 24 h; series mostly up to 57.5 µM; activity change, negative = inhibition: at the top concentration. The method, boiled down:
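Rat S16 Schwann cells stably carrying a PMP22 intronic element-driven Fluc reporter were seeded overnight, then exposed to compounds for 24 h at 37 °C. Luminescence was normalized to PTC124 (positive control) and DMSO (0% activity).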
For `N#Cc1c(N(CC(=O)O)CC(=O)O)sc(C(=O)O)c1CC(=O)O`, the “activity change, negative = inhibition” value is 9.97%.

On to `CC(C)CN(C[C@@H](O)[C@H](Cc1ccccc1)NC(=O)O[C@H]1CO[C@H]2OCC[C@H]21)S(=O)(=O)c1ccc(N)cc1`, for which the “activity change, negative = inhibition” value was -7.57%.

`C=C1c2cccc(O)c2C(O)=C2C(=O)[C@@]3(O)C(O)=C(C(N)=O)C(=O)[C@@H](N(C)C)[C@@H]3[C@@H](O)[C@H]12`: the “activity change, negative = inhibition” value was -11.6% [at 25.7 µM].

As for `CS(=O)(=O)c1ccc(C2=C(c3ccccc3)C(=O)OC2)cc1`, the “activity change, negative = inhibition” value was -29.2%.

With `O=C(O)c1nc(=O)[nH]c(=O)[nH]1`, the Potency is 16.1 µM (active).

With `COc1c(C)c2c(c(O)c1CC=C(C)CCC(=O)OCCN1CCOCC1)C(=O)OC2`, the Potency was 5.1 µM (active).

On to `N#CC(c1ccc(Cl)cc1)c1c(Cl)cc(-n2ncc(=O)[nH]c2=O)cc1Cl` (stereo unspecified), for which the “activity change, negative = inhibition” value is 23%.

Turning to `COc1ccnc(CS(=O)c2nc3ccc(OC(F)F)cc3[nH]2)c1OC` (stereo unspecified), the “activity change, negative = inhibition” value was -2.95%.

For `Clc1ccc(COC(Cn2ccnc2)c2ccc(Cl)cc2Cl)c(Cl)c1` (stereo unspecified), the Potency was 8.7 µM (active).

With `NCC1CCC(C(=O)O)CC1` (stereo unspecified), the “activity change, negative = inhibition” value is -8.89% [at 25.7 µM].

`COc1cc2c(cc1OC)CC(=O)N(CCCN(C)C[C@H]1Cc3cc(OC)c(OC)cc31)CC2`: the “activity change, negative = inhibition” value is -12.6%.

For the compound `CN1CCN2c3ncccc3Cc3ccccc3C2C1` (stereo unspecified), the “activity change, negative = inhibition” value is -3.51%.

Another experiment is described as follows: S16 Schwann cell PMP22 intronic element beta-lactamase assay (AID 624044). Further: nearly all actives have a fitted effect of over 15% in size.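 On ratio activity, negative = inhibition: 0% = DMSO and -100% = potassium clavulanate positive control.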 The note with it: S16 rat Schwann cells, PMP22 element beta-lactamase FRET, 24 h; series mostly up to 38.3 µM; ratio activity, negative = inhibition: at the top concentration. The gist of the method: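 Beta-lactamase reporter under a PMP22 intronic regulatory element in stable S16 rat Schwann cells; 24 h compound exposure. 460 nm blue signal normalized between DMSO (0%) and potassium clavulanate, with 535 nm FRET tracking viability; curves classed by r2 and response.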
As for `CN1CC(=O)N2C(Cc3c([nH]c4ccccc34)[C@H]2c2ccc3c(c2)OCO3)C1=O` (stereo partly specified), the “ratio activity, negative = inhibition” value was -4.98%.

With `N#Cc1c(N(CC(=O)O)CC(=O)O)sc(C(=O)O)c1CC(=O)O`, the “ratio activity, negative = inhibition” value is -0.19%.

`C=C1c2cccc(O)c2C(O)=C2C(=O)[C@@]3(O)C(O)=C(C(N)=O)C(=O)[C@@H](N(C)C)[C@@H]3[C@@H](O)[C@H]12`: the “ratio activity, negative = inhibition” value was -16.9% [at 17.1 µM].

Take `O=C1C(CCC(O)c2ccc(F)cc2)C(c2ccc(O)cc2)N1c1ccc(F)cc1` (stereo unspecified): the “ratio activity, negative = inhibition” value is 0.354%.

As for `CS(=O)(=O)c1ccc(C2=C(c3ccccc3)C(=O)OC2)cc1`, the “ratio activity, negative = inhibition” value was 3.5%.

`O=C(O)c1nc(=O)[nH]c(=O)[nH]1`: the “ratio activity, negative = inhibition” value is 2.63%.

Take `COc1c(C)c2c(c(O)c1CC=C(C)CCC(=O)OCCN1CCOCC1)C(=O)OC2`: the Potency was 2.82 µM (active).

In the case of `N#CC(c1ccc(Cl)cc1)c1c(Cl)cc(-n2ncc(=O)[nH]c2=O)cc1Cl` (stereo unspecified), the “ratio activity, negative = inhibition” value was 6.36%.

For the compound `COc1ccnc(CS(=O)c2nc3ccc(OC(F)F)cc3[nH]2)c1OC` (stereo unspecified), the “ratio activity, negative = inhibition” value is -6.02%.

As to `Clc1ccc(COC(Cn2ccnc2)c2ccc(Cl)cc2Cl)c(Cl)c1` (stereo unspecified), the “ratio activity, negative = inhibition” value is 1.65% [at 17.1 µM].

Consider `NCC1CCC(C(=O)O)CC1` (stereo unspecified), for which the “ratio activity, negative = inhibition” value is 2.06% [at 17.1 µM].

Turning to `Fc1ccc(C(c2ccc(F)cc2)N2CCN(CC=Cc3ccccc3)CC2)cc1`, the “ratio activity, negative = inhibition” value is -20.1%.

For the compound `CN1CCN2c3ncccc3Cc3ccccc3C2C1` (stereo unspecified), the “ratio activity, negative = inhibition” value was 0.907%.

For the compound `Cc1cc2nc3c(=O)[nH]c(=O)nc-3n(CC(O)C(O)C(O)CO)c2cc1C` (stereo unspecified), the “ratio activity, negative = inhibition” value was -33.4%.

The values above are taken from PubChem BioAssay (NCATS).
